# Records with an inconclusive call do not appear. Calls of active or inactive are those of the source. The calls were made as follows, unless noted: active = hit-call score of the fitted dose curve at least 0.9, where 1 is the maximum; inconclusive = response in the unintended direction; inactive = score below 0.9.
# Experiments:
# [1] = ATG_TAL_CIS: Attagene CIS-FACTORIAL HepG2 Assay for human TAL Basal Promoter (AID 2282966; active = hit-call score of the fitted dose curve at least 0.9, where 1 is the maximum; inactive = score below 0.9;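 also: background control endpoint measuring basal TAL promoter reporter mRNA not a specific factor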); conditions: HepG2 Attagene cis-factorial TAL promoter reporter; actives raise or lower the signal
# In short: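 Basal-promoter background-control endpoint from a multiplexed HepG2 reporter panel. Cells were exposed 24 h, then reporter mRNA was read by RT-PCR/CE fluorescence and fitted in both directions relative to DMSO.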
# [2] = target: Nuclear receptor subfamily 1 group I member 3 (Homo sapiens) (UniProt Q14994); assay: ATG_CAR_TRANS: Attagene TRANS-FACTORIAL HepG2 Assay for human Constitutive Androstane Receptor (CAR) (AID 2282969); conditions: HepG2 Attagene TRANS-FACTORIAL CAR reporter;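 also: activators raise reporter mRNA above DMSO so AC50 marks induction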
# In short: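 Steps: transient transfection of HepG2 with multiple GAL4-UAS reporter units; 24 h compound incubation; RNA isolation, RT-PCR, 6-FAM primer extension, HpaI digest; capillary electrophoresis. Gain-of-signal relative to DMSO negative control.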
# [3] = target: X-box-binding protein 1 (Homo sapiens) (UniProt P17861); assay: ATG_Xbp1_CIS: Attagene CIS-FACTORIAL HepG2 Assay for human X-box Binding Protein 1 (XBP1) (AID 2282972; active = hit-call score of the fitted dose curve at least 0.9, where 1 is the maximum; inactive = score below 0.9); conditions: HepG2 XBP1 cis-element reporter, Attagene multiplex; actives raise or lower the signal
# In short: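 Human hepatoma HepG2, cis-element reporter system, 24 h treatment; mRNA quantified by RT-PCR/CE fluorescence; fit relative to DMSO.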
# [4] = ATG_GAL4_TRANS: Attagene TRANS-FACTORIAL HepG2 Assay for GAL4 (Internal Marker) (AID 2282976); conditions: HepG2 Attagene TRANS GAL4 internal marker reporter
# In short: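 Background-control readout: GAL4-UAS reporter transcript in transiently transfected HepG2 cells after 24 h compound exposure. Measured by RT-PCR, 6-FAM primer extension, HpaI digest and capillary electrophoresis; gain-of-signal fit versus DMSO.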
# [5] = target: Glucocorticoid receptor (Homo sapiens) (UniProt P04150); assay: ATG_GR_TRANS: Attagene TRANS-FACTORIAL HepG2 Assay for human Glucocorticoid Receptor (GR) (AID 2282978); conditions: HepG2 Attagene TRANS GR reporter, mRNA transcription;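 also: activators score as hits since higher reporter transcript over DMSO is fitted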
# In short: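 HepG2 transient transfection, multiple reporter units, GAL4-UAS under NR-GAL4 chimera control. 24 h treatment. Reporter mRNA by RT-PCR/CE fluorescence, DMSO as negative control.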
# [6] = target: Bile acid receptor (Homo sapiens) (UniProt Q96RI1); assay: ATG_FXR_TRANS: Attagene TRANS-FACTORIAL HepG2 Assay for Farnesoid X Receptor (FXR) (AID 2282979); conditions: HepG2 Attagene TRANS FXR-GAL4 reporter transcription;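 also: hits raise reporter mRNA above DMSO so AC50 marks FXR activation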
# In short: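 HepG2 cells were transiently transfected with GAL4-UAS reporters driven by chimeric NR-Gal4 proteins and dosed for 24 h. Reporter mRNA was quantified by RT-PCR, fluorescent labelling, HpaI digestion and capillary electrophoresis, with gain of signal scored versus DMSO.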
# [7] = target: Oxysterols receptor LXR-alpha (Homo sapiens) (UniProt Q13133); assay: ATG_LXRa_TRANS: Attagene TRANS-FACTORIAL HepG2 Assay for human Liver X Receptor alpha (LXRa) (AID 2282980); conditions: HepG2 Attagene TRANS reporter, LXRa transactivation
# In short: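 HepG2 cells transiently transfected with GAL4-UAS reporter units for chimeric NR-Gal4 proteins, exposed to chemicals for 24 h. Reporter mRNA quantified by RT-PCR and capillary electrophoresis; gain of signal fitted relative to DMSO.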
# [8] = target: Hepatocyte nuclear factor 4-alpha (Homo sapiens) (UniProt P41235); assay: ATG_HNF4a_TRANS: Attagene TRANS-FACTORIAL HepG2 Assay for human Hepatocyte Nuclear Factor 4 alpha (HNF4a) (AID 2282982); conditions: HepG2 HNF4a transactivation reporter, mRNA readout
# In short: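 In this trans-factorial format, a chimeric HNF4a-GAL4 fusion drives a GAL4-UAS reporter in transfected HepG2 liver cells. After 24 h treatment, reporter mRNA induction is measured by RT-PCR with capillary electrophoresis, relative to DMSO.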
# [9] = ATG_M_06_TRANS: Attagene TRANS-FACTORIAL HepG2 Assay for M06 Transcription Factor (Internal Marker) (AID 2282983); conditions: HepG2 Attagene TRANS M06 internal marker reporter
# In short: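 mRNA levels of a reporter transcript, quantified as FAM fluorescence on capillary electrophoresis, served as readout. HepG2 cells expressing exogenous GAL4-chimera reporter constructs were exposed for 24 h. Gain of signal over DMSO was evaluated.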
# [10] = ATG_M_32_TRANS: Attagene TRANS-FACTORIAL HepG2 Assay for M32 Transcription Factor (Internal Marker) (AID 2282984); conditions: HepG2 Attagene TRANS M32 internal marker reporter
# In short: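 After 24 h dosing of transfected HepG2 cells, total RNA was reverse-transcribed, reporter sequences PCR-amplified, 6-FAM labelled by primer extension and HpaI-digested before capillary electrophoresis. Signal increase over DMSO was fitted.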
# [11] = target: Nuclear receptor subfamily 4 group A member 2 (Homo sapiens) (UniProt P43354); assay: ATG_NURR1_TRANS: Attagene TRANS-FACTORIAL HepG2 Assay for human Nuclear Receptor Related Protein 1 (NURR1) (AID 2282985); conditions: HepG2 Attagene TRANS reporter, mRNA readout
# In short: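 Chimeric NR-Gal4 fusion activity measured in HepG2 after 24 h treatment. Reporter transcripts detected by RT-PCR and capillary electrophoresis fluorescence; positive-direction curve fitting against DMSO.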
# [12] = target: Transcriptional activator Myb (Homo sapiens) (UniProt P10242); assay: ATG_Myb_CIS: Attagene CIS-FACTORIAL HepG2 Assay for human Myeloblastosis (Myb) Proto-Oncogene Transcription Factor (AID 2282986; active = hit-call score of the fitted dose curve at least 0.9, where 1 is the maximum; inactive = score below 0.9); conditions: HepG2 Attagene CIS-FACTORIAL Myb reporter transcription; actives raise or lower the signal
# In short: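 Multiplexed cis-reporter system in HepG2: transient transfection, 24 h treatment, mRNA readout by RT-PCR and capillary electrophoresis. Both increases and decreases are scored versus DMSO negative control.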
# [13] = target: Nuclear respiratory factor 1 (Homo sapiens) (UniProt Q16656); assay: ATG_NRF1_CIS: Attagene CIS-FACTORIAL HepG2 Assay for human Nuclear Respiratory Factor 1 (NRF1) Orphan Gene (AID 2282987; active = hit-call score of the fitted dose curve at least 0.9, where 1 is the maximum; inactive = score below 0.9); conditions: HepG2 NRF1 cis-element reporter, Attagene multiplex; actives raise or lower the signal
# In short: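 Endogenous factor activity was captured via cis-element-driven reporter transcripts in HepG2 cells. Following 24 h chemical treatment, transcripts were quantified by RT-PCR and capillary electrophoresis.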
# [14] = target: Estrogen receptor (Homo sapiens) (UniProt P03372); assay: ATG_ERa_TRANS: Attagene TRANS-FACTORIAL HepG2 Assay for human Estrogen Receptor alpha (ERa) (AID 2282970); conditions: HepG2 Attagene TRANS ERa GAL4 reporter, mRNA
# In short: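 Gal4-fusion ERa transactivation, measured as reporter transcript level in transiently transfected HepG2 cells. Exposure 24 h; RT-PCR plus capillary electrophoresis with fluorescence detection.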
# [15] = target: Steroid hormone receptor ERR1 (Homo sapiens) (UniProt P11474); assay: ATG_ERRa_TRANS: Attagene TRANS-FACTORIAL HepG2 Assay for human Estrogen-Related Receptor alpha (ERRa) (AID 2282971); conditions: HepG2 Attagene TRANS reporter, ERRa transactivation
# In short: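 HepG2 cells transiently transfected with GAL4-UAS reporter units and chimeric NR-Gal4 constructs; after 24 hour compound incubation, reporter mRNA quantified by RT-PCR, fluorescent labelling and capillary electrophoresis, gain of signal versus DMSO.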
# [16] = target: Estrogen-related receptor gamma (Homo sapiens) (UniProt P62508); assay: ATG_ERRg_TRANS: Attagene TRANS-FACTORIAL HepG2 Assay for human Estrogen-Related Receptor gamma (ERRg) (AID 2282977); conditions: HepG2 Attagene TRANS reporter, ERRg transactivation;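 also: hits increase reporter signal over DMSO so potencies reflect activators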
# In short: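 Exogenous NR-Gal4 chimera activity measured as reporter transcript induction after 24 h in transiently transfected HepG2 cells. RNA reverse-transcribed, PCR-amplified, 6-FAM-labelled and resolved by capillary electrophoresis; increase over DMSO baseline.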
# [17] = target: Oxysterols receptor LXR-beta (Homo sapiens) (UniProt P55055); assay: ATG_LXRb_TRANS: Attagene TRANS-FACTORIAL HepG2 Assay for human Liver X Receptor beta (LXRb) (AID 2282981); conditions: HepG2 Attagene TRANS GAL4-LXRb reporter, mRNA
# In short: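 Measures induction of a Gal4-driven reporter transcript in HepG2 cells expressing an exogenous LXRb-Gal4 fusion. Cells are exposed to compound for 24 h before RNA isolation and RT-PCR with capillary electrophoresis detection.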
# [18] = ATG_VDRE_CIS: Attagene CIS-FACTORIAL HepG2 Assay for human Vitamin D Receptor Element (VDRE) (AID 2282968; active = hit-call score of the fitted dose curve at least 0.9, where 1 is the maximum; inactive = score below 0.9); conditions: HepG2 VDRE cis-reporter transcription, actives raise or lower the signal
# In short: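 Steps: transfect HepG2 with multiple reporter transcription units; dose chemicals 24 h; isolate RNA; RT-PCR; label with 6-FAM primer extension; HpaI digest; capillary electrophoresis. Curves fitted both directions against DMSO.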
# [19] = ATG_M_19_TRANS: Attagene TRANS-FACTORIAL HepG2 Assay for M19 Transcription Factor (Internal Marker) (AID 2282974); conditions: HepG2 Attagene TRANS-FACTORIAL M19 internal marker reporter
# In short: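 Gain-of-signal in reporter mRNA, relative to DMSO, was scored from capillary electrophoresis fluorescence. HepG2 cells carried transiently transfected multiple reporter transcription units and were incubated with test chemicals for 24 h.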
# [20] = ATG_TGFb_CIS: Attagene CIS-FACTORIAL HepG2 Assay for human Transforming Growth Factor (TGF) (AID 2282967; active = hit-call score of the fitted dose curve at least 0.9, where 1 is the maximum; inactive = score below 0.9); conditions: HepG2 Attagene CIS TGFb reporter, mRNA transcription; actives raise or lower the signal
# In short: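 Transient MRTU transfection of HepG2 (FuGene 6). Dose 24 h. TriZol RNA, oligo(dT) RT, PCR, 6-FAM primer extension, HpaI cut, CE. Bidirectional fit, DMSO = baseline.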
# Sequence of Nuclear respiratory factor 1 (Homo sapiens) (Q16656 whole entry, looked up): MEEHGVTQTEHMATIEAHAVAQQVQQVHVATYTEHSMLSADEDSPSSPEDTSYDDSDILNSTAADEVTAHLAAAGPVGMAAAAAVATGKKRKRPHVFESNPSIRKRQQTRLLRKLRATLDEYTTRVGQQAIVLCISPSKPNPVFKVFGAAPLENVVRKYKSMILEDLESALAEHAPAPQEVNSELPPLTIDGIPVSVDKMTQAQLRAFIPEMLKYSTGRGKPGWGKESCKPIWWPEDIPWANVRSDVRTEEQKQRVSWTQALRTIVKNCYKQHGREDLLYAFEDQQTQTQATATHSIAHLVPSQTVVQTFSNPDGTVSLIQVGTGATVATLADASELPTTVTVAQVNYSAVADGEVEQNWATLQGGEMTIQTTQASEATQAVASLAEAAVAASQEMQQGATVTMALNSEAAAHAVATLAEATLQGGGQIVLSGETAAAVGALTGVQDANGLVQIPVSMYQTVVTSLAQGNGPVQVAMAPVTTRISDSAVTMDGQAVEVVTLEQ
# Sequence of Oxysterols receptor LXR-beta (Homo sapiens) (P55055 whole entry, looked up, the tested form may be a part): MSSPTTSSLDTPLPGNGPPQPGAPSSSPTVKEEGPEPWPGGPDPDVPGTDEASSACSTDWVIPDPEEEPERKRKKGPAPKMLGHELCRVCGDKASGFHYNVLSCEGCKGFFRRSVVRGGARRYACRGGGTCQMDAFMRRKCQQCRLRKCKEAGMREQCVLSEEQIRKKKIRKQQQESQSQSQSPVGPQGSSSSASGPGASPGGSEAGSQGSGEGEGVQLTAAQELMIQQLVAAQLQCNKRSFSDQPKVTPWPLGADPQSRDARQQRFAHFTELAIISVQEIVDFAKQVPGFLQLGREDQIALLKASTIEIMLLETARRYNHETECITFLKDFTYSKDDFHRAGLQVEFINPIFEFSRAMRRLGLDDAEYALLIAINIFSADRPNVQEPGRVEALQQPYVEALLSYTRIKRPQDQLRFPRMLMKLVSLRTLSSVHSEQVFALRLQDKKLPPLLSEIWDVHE
# Sequence of Transcriptional activator Myb (Homo sapiens) (P10242 whole entry, looked up): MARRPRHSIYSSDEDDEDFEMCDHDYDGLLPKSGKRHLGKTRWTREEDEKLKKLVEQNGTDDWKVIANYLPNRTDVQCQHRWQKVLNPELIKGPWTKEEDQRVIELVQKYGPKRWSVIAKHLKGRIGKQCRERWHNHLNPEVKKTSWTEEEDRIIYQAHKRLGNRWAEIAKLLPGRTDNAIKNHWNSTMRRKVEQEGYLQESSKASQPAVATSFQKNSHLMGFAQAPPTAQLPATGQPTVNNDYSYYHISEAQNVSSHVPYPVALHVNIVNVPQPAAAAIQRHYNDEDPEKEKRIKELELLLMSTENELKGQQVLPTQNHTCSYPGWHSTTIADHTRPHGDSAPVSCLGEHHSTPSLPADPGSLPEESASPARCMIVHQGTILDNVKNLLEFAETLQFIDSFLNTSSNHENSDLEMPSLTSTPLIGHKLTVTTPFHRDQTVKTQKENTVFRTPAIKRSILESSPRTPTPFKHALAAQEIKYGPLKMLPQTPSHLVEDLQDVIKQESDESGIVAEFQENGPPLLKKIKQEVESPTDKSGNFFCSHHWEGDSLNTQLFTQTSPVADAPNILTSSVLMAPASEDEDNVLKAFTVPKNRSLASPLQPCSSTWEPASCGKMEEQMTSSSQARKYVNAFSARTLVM
# Sequence of Glucocorticoid receptor (Homo sapiens) (P04150 whole entry, looked up, the tested form may be a part): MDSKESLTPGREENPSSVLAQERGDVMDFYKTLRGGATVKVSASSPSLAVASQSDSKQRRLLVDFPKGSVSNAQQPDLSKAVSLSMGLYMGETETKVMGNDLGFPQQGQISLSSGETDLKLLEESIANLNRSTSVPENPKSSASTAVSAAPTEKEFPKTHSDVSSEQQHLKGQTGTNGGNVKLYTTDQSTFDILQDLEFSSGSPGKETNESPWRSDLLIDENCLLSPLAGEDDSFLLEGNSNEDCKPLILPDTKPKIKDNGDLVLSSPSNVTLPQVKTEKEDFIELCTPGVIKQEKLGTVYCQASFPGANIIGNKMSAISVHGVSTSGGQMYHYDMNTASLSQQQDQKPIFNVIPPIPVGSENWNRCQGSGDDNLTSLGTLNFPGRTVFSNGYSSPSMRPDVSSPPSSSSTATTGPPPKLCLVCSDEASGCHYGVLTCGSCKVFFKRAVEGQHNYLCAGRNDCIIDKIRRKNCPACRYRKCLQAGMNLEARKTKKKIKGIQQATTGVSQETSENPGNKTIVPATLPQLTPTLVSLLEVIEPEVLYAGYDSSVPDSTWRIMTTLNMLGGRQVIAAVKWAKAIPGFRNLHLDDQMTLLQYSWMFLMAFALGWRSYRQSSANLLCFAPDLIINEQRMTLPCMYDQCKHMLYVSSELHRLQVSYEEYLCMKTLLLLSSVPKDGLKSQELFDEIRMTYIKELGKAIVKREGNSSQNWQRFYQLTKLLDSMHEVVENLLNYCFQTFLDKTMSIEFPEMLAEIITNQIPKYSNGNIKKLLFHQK
# Sequence of Nuclear receptor subfamily 4 group A member 2 (Homo sapiens) (P43354 whole entry, looked up, the tested form may be a part): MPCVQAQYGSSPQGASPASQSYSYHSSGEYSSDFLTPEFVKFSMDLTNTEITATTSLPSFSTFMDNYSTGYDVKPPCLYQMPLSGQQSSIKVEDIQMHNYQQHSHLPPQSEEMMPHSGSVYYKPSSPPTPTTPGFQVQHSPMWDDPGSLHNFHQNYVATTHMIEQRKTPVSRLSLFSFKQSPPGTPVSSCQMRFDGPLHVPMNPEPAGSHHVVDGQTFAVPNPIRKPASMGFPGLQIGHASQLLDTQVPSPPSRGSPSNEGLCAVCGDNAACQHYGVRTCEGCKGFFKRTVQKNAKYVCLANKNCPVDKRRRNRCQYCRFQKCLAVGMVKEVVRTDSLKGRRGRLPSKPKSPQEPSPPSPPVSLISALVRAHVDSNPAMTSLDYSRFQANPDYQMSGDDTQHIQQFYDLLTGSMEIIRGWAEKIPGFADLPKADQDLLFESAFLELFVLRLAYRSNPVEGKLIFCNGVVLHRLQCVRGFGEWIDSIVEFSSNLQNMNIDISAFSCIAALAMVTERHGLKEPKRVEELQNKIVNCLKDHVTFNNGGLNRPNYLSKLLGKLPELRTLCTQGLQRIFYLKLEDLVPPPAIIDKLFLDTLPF
# Sequence of X-box-binding protein 1 (Homo sapiens) (P17861 whole entry, looked up): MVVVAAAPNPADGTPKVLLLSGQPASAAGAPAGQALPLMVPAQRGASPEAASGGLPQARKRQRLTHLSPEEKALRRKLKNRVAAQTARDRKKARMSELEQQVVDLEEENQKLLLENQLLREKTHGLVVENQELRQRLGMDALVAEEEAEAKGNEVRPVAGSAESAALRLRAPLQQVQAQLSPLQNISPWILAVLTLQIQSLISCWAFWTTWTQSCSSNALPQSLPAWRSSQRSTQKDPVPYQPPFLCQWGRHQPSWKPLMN
# Sequence of Estrogen receptor (Homo sapiens) (P03372 whole entry, looked up, the tested form may be a part): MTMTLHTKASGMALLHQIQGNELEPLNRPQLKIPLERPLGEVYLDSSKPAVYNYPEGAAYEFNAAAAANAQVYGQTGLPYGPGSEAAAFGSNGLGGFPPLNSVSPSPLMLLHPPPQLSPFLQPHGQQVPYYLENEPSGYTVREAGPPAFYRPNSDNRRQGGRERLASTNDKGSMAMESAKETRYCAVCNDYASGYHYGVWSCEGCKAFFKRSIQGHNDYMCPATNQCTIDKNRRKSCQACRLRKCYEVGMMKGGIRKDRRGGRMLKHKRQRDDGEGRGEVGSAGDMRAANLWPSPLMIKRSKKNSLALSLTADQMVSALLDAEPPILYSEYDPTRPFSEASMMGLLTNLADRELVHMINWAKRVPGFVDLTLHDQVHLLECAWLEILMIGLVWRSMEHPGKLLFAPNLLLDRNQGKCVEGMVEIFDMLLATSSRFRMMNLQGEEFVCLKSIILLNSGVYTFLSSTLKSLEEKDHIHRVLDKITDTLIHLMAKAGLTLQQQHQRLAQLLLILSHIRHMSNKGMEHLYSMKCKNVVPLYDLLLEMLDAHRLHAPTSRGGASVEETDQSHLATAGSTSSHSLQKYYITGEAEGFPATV
# Sequence of Hepatocyte nuclear factor 4-alpha (Homo sapiens) (P41235 whole entry, looked up, the tested form may be a part): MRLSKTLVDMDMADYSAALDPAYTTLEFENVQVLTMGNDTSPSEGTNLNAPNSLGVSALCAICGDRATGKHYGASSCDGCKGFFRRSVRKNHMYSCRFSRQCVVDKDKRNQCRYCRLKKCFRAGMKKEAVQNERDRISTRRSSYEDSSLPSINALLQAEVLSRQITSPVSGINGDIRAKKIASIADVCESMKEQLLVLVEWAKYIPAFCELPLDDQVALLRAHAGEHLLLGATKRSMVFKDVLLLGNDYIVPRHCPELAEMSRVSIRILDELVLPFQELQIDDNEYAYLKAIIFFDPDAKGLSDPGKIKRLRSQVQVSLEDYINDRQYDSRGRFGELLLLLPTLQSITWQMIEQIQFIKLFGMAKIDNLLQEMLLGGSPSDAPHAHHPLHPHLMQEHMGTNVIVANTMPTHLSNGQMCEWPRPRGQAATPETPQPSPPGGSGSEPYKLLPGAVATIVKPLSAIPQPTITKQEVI
# Sequence of Nuclear receptor subfamily 1 group I member 3 (Homo sapiens) (Q14994 whole entry, looked up, the tested form may be a part): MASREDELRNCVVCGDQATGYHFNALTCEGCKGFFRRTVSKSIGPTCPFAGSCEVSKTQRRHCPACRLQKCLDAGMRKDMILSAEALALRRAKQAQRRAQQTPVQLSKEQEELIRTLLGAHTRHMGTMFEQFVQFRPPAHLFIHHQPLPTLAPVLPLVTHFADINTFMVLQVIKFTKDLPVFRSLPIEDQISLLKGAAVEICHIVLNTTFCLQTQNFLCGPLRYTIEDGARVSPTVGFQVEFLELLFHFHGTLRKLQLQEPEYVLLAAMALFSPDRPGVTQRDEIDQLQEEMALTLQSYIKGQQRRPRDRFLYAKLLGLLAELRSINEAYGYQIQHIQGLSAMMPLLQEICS
compound,measurement,setting,value
COC(=O)C1=C(C)NC(C)=C(C(=O)OCC(C)C)C1c1ccccc1[N+](=O)[O-] (stereo not drawn),outcome,[1],inactive
same,outcome,[2],inactive
same,outcome,[3],inactive
same,outcome,[4],inactive
same,outcome,[5],inactive
same,outcome,[6],inactive
same,outcome,[7],inactive
same,outcome,[8],inactive
same,outcome,[9],inactive
same,outcome,[10],inactive
same,outcome,[11],inactive
same,outcome,[12],inactive
same,AC50,[13],15.4 µM (active)
O=C(Nc1ccccc1)c1ccccc1O,outcome,[1],inactive
same,AC50,[14],27.2 µM (active)
same,outcome,[15],inactive
same,AC50,[3],44.4 µM (active)
same,outcome,[16],inactive
same,outcome,[5],inactive
same,outcome,[7],inactive
same,outcome,[17],inactive
same,outcome,[8],inactive
same,outcome,[9],inactive
same,outcome,[11],inactive
same,outcome,[13],inactive
O=c1cc(-c2ccccc2)oc2ccccc12,outcome,[1],inactive
same,AC50,[18],30.5 µM (active)
same,outcome,[2],inactive
same,AC50,[14],4.97 µM (active)
same,AC50,[3],82.8 µM (active)
same,outcome,[19],inactive
same,outcome,[5],inactive
same,outcome,[17],inactive
same,outcome,[9],inactive
same,outcome,[11],inactive
same,outcome,[12],inactive
same,outcome,[13],inactive
COc1ccc(NC(C)=O)cc1N,outcome,[1],inactive
same,outcome,[3],inactive
same,outcome,[17],inactive
same,outcome,[9],inactive
same,outcome,[11],inactive
same,outcome,[12],inactive
same,outcome,[13],inactive
COC(=O)c1ccccc1OC,outcome,[1],inactive
same,outcome,[20],inactive
same,outcome,[15],inactive
same,outcome,[3],inactive
same,outcome,[6],inactive
same,outcome,[9],inactive
same,outcome,[11],inactive
same,outcome,[12],inactive
same,outcome,[13],inactive

# Reference: PubChem BioAssay (EPA / NIEHS)
